What all share (assay): NCI-60 one-dose screen, 48 h (100 = growth as untreated, 0 = no growth, -100 = all killed)
Common to all, as to conditions: 10 µM unless noted

In test [1] the test system is T-47D breast.
Test [2] deals with BT-549 breast.
Test [3] deals with MDA-MB-435 melanoma.
Test [4] has as its system SW-620 colon.
In test [5] the test system is MCF7 breast.
Test [6] deals with HCT-116 colon.
Test [7] has as its system HCC-2998 colon.
Test [8] relates to KM12 colon.

SMILES strings stand for the structures. This is part of a sample that, as a whole, favours compounds with a hit. Of some 83,000 tested, about 20% had one in any assay.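 The test compound was applied at a single concentration to cells in 96-well plates for 48 hours, and percent growth was recorded.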 A number with no mark means an inactive call. Calls of active or inactive are those of the source. How the source made its calls: active means growth percent below 10; inactive means the rest.

As for `NC(N)=N/N=C(/c1ccccc1)c1ccccc1F`, the growth in test [1] was 3.86% (active); in test [2], 70.8%; in test [3], -56% (active); in test [4], 40%; in test [5], 15.9%; in test [6], -28.7% (active). Also, the growth was 2.85% (active) in test [7] and 13.8% in test [8].

On to `CCOC(=O)c1sc2ccc(NCc3nc[nH]c3C)cc2c1NC(=O)c1cc(OC)c(OC)c(OC)c1`, for which the growth is 76.2% in test [1]; 94.8% in test [2]; 71.7% in test [3]; 79.8% in test [4]; 62.6% in test [5]; 55.4% in test [6]. Further, the values for the growth in test [7] and in test [8] were 106% and 93.7%, respectively.

Take `O=C1Nc2ccccc2/C1=N/N=C/c1ccc(OC2OC(CO)C(O)C(O)C2O)cc1` (stereo not drawn): the growth in test [1] was 105%; in test [2] it was 109%; in test [3] it was 106%; in test [4], 101%; in test [5], 103%; in test [6], 107%. The figures for the growth in test [7] and in test [8] were 115% and 110%, respectively.

Consider `O=C1Nc2ccccc2SC1c1ccccc1Cl` (stereo not drawn), for which the growth in test [1] is 92.9%; in test [2], 82.9%; in test [3] it was -12.6% (active); in test [4], 75.5%; in test [5], 119%; in test [6], 105%. Moreover, the results for the growth in test [7] and in test [8] were 124% and 53.7%, respectively.

In the case of `CCCCNC(=O)NS(=O)(=O)c1ccc(N2N=C(c3ccc(C)cc3C)CC2c2ccc(N(C)C)cc2)cc1` (stereo not drawn), the growth in test [1] was 70.4%; in test [2] it was 45.6%; in test [3], 9.98% (active); in test [4], 61.8%; in test [5] it was 37.4%; in test [6] it was 39.3%. Also, the growth in test [7] was 46.1%; in test [8], 49.2%.

In the case of `N#Cc1c(N)nc2c(nnn2-c2cccc(Br)c2)c1N`, the growth in test [1] was 67.1%; in test [2], 97.1%; in test [3], 108%; in test [4], 96.9%; in test [5], 71.4%; in test [6] it was 91.3%. The growth in test [7] is 106%; in test [8], 97%.

Consider `Cc1[nH]c(-c2nc3ccccc3[nH]2)c(C)c1C(=O)N1CCOCC1`, for which the growth in test [1] was 99.1%; in test [2] it was 99%; in test [3], 99.7%; in test [4] it was 96.3%; in test [5], 93.3%; in test [6] it was 101%. For the same compound, the results for the growth in test [7] and in test [8] were 97.9% and 105%, respectively.

For the compound `CCN(CC)CCOc1ccc(/C(=C(\C)c2ccc(OC)c(F)c2)c2ccc(Cl)cc2)cc1`, the growth in test [1] is 89.7%; in test [2] it was 89%; in test [3] it was 60.3%; in test [4], 63.2%; in test [5] it was 70.3%; in test [6], 46.4%. Moreover, the growth in test [7] was 78.6%; in test [8], 19.1%.

In the case of `COc1cc(/C=C/C(=O)c2cccc(-n3cc(-c4ccccc4)[nH]c3=O)c2)cc(OC)c1OC`, the growth in test [1] was -6.56% (active); in test [2], -13.1% (active); in test [3], -3.32% (active); in test [4], -29% (active); in test [5], -93.8% (active); in test [6], -90.3% (active). Also, the growth was -81.4% (active) in test [7] and -53.6% (active) in test [8].

Take `CN1CCN(c2ccc3nc(/N=C/c4ccc5sc(-c6ccc([N+](=O)[O-])cc6)nc5c4)sc3c2)CC1`: the growth in test [1] is 96%; in test [2], 92.4%; in test [3] it was 102%; in test [4] it was 116%; in test [5] it was 94.7%; in test [6], 107%. In addition, the growth in test [7] was 101%; in test [8], 105%.

Turning to `O=c1oc2ccc(Cl)cc2cc1-c1cs/c(=N/N=C\c2ccc(Cl)cc2)n1/N=C/c1ccc(Cl)cc1`, the growth in test [1] was 87.5%; in test [2] it was 109%; in test [3] it was 103%; in test [4] it was 104%; in test [5], 95.7%; in test [6], 91.9%. For the same compound, the values for the growth in test [7] and in test [8] were 103% and 107%, respectively.

With `CN(CCCCCCCCNc1ccnc2ccccc12)Cc1ccc(-c2ccc(-c3ccc(C#N)cc3)s2)cc1`, the growth in test [1] was -33.6% (active); in test [2], -30.1% (active); in test [3] it was -91.6% (active); in test [4], -76.3% (active); in test [5] it was -76.5% (active); in test [6], -86.5% (active). Moreover, the growth was -89.6% (active) in test [7] and -68.6% (active) in test [8].

Turning to `COc1cc2c(cc1OC)-c1ccc3cc4c(cc3c1N(CCN(C)C)C2)OCO4`, the growth in test [1] is -12.3% (active); in test [2], -2.52% (active); in test [3], 40%; in test [4], 9.79% (active); in test [5], 4.64% (active); in test [6] it was -85.8% (active). Further, the results for the growth in test [7] and in test [8] were 26.7% and 17.1%, respectively.

As for `O=C(/C=C/C12c3ccccc3C(c3ccccc31)C1C(=O)NC(=O)C12)c1ccc(Cl)cc1` (stereo not drawn), the growth is 39.9% in test [1]; 9.59% (active) in test [2]; -19.4% (active) in test [3]; -3.94% (active) in test [4]; 10.6% in test [5]; -27.8% (active) in test [6]. Besides, the results for the growth in test [7] and in test [8] were -67% (active) and -36.6% (active), respectively.

Regarding `CCCN1CCN(c2ccc3nc(-c4ccc5nc(-c6ccc(OCC)c(OCC)c6)[nH]c5c4)[nH]c3c2)CC1`, the growth is 10.7% in test [1]; -64% (active) in test [2]; -88.2% (active) in test [3]; -65.9% (active) in test [4]; -59.5% (active) in test [5]; -83.4% (active) in test [6]. Further, the growth was -79.5% (active) in test [7] and -54.8% (active) in test [8].

As to `CCCCCCCCn1cc(C2=C(c3coc4ccc(OC)cc34)C(=O)NC2=O)c2ccccc21`, the growth in test [1] is 115%; in test [2], 87.4%; in test [3] it was 102%; in test [4], 99.1%; in test [5], 91.8%; in test [6] it was 104%. Besides, the growth in test [7] and in test [8] was 104% throughout.
